The results in this text go back to PubChem BioAssay.

Experiment [1] in a line: Her2 expression decrease, cell viability multiplex – SKBR3 breast tumor cells, AlphaScreen, ATP viability, primary screen (AID 461;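 active means Her2 level under about 52% in both replicate screens, with viability over 70% of control, limit read from the data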;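 on Her2 level: lower value means less Her2 protein in the cells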;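 on viability: percent of carrier control wells set as 100% viability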). As to conditions: SKBR3 Her2 protein level, 18-24 h, measured here: SKBR3 viability, ATP luminescence, at 10 µM. A general note: In Alpha technology, singlet oxygen from a donor bead excites a nearby acceptor bead.
Experiment [2] concerns the target Receptor tyrosine-protein kinase erbB-2 (Homo sapiens) (UniProt P04626). The description is as above. As to conditions: 18-24 h, at 10 µM, stronger effect = lower value.
A short description of experiment [3]: reduced viability of SK-BR-3 breast cancer cells – cell-based, 24 h, human, pilot screen (AID 572;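 active means viability at or below 10% of carrier control in both of two separate runs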;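 further: compound exposure lasted between 18 and 24 h rather than exactly 24 h; 100% = carrier-treated control wells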). The settings on record: SK-BR-3 viability, CellTiter-Glo luminescence, at 10 µM, stronger effect = lower value. (In general: In ATP-based viability assays light output follows the ATP content of the culture.)
A short description of experiment [4]: HUVEC growth inhibition – cell-based, human, primary screen (AID 575;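 active means viability at or below 30% in both replicate assays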;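 further: 100% = median of untreated cell wells with 0.1% DMSO on each plate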). As to conditions: HUVEC proliferation, CellTiter-Glo luminescence, 72 h; at 10 µM; stronger effect = lower value.
The nature of experiment [5]: H69AR cell proliferation blockers – human, duplicate replicates, primary screen (AID 580;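 active means viability at or under a set limit in both replicates, limit being median viability minus 3 SD, cut at about 48% in these data, passing the limit was not always enough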;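 further: 100% = mean luminescence of untreated wells and 0% = no signal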). As to conditions: H69AR lung tumor cells viability, ATP luminescence, 72 h; at 10 µM; stronger effect = lower value.
Experiment [6] in a line: MRP1 drug-resistance reversers in H69AR cells – cell-based, doxorubicin co-treatment, pilot screen (AID 601;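 active means viability loss from added drug above about 55%, and viability with drug at most 40%, in both replicates, limit read from the data, passing the limit was not always enough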). The settings on record: CellTiter-Glo, 72 h, at 10 µM; for differential viability (reversal): stronger effect = higher value.
Experiment [7] can be described thus: yeast transport mutant growth inhibition pilot in 384-well plates, post-Golgi transport modulator project (AID 636; in the data active means inhibition above about 31%). The settings on record: absorbance 615 nm, about 18 h, stronger effect = higher value.
Experiment [8] is described as follows: growth suppression of yeast trafficking mutant, preliminary HTS, modulators of trafficking downstream of Golgi apparatus project, 1536-format plate, OD 615 nm (AID 637; in the data active means inhibition above about 30%). As to conditions: yeast transport mutant growth, absorbance 615 nm, 18 h; stronger effect = higher value.
Experiment [9] can be described thus: S. cerevisiae growth inhibition in permissive medium (OD615), pilot counter-assay for S. cerevisiae lifespan shortening project, permissive growth control (AID 705;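 active means growth inhibition above 25% in both replicates, a cutoff set 3 SD above the mean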). As to conditions: OD615, 24 h, at 10 µM, stronger effect = higher value.
Experiment [10] is described as follows: S. cerevisiae growth inhibition in restrictive medium, OD615, pilot screen, restrictive growth control, yeast lifespan reduction project (AID 706;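 active means growth inhibition above a set limit, 3 SD over mean compound inhibition, in both replicates, cut at about 43% in these data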;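 further: modified DeaD lifespan yeast strain shifted to restrictive glucose medium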). The settings on record: OD615, 48 h, at 10 µM, stronger effect = higher value.
Experiment [11] in a line: doxorubicin toxicity protection in MRP-1 cells – H69AR cells, CellTiter-Glo, duplicate, MRP-1 activator project, pilot screen (AID 807).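 Further: compound pretreatment 18-22 h then 72 h combined with doxorubicin; 0% = doxorubicin alone and 100% = vehicle without doxorubicin.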 As to conditions: H69AR viability with doxorubicin, CellTiter-Glo luminescence; at 10 µM; stronger effect = higher value.
The nature of experiment [12]: viability of HCT116 without oncogenic beta-catenin – human colon tumor cells, pilot screen (AID 823;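 active means cell viability at or below a set limit in both duplicate runs, the limit being the all-compound median minus 4 SD, cut at about 23% in these data, passing the limit was not always enough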;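 further: 0% = wells killed by 20 µM Hyamine and 100% = untreated DMSO cell wells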). The settings on record: HCT116 beta-catenin knockout viability, CellTiter-Glo, 60 h; at 10 µM; stronger effect = lower value.
Experiment [13] in a line: viability of PTEN-null HCT116 cells – cell-based, HCT116 clonal line, CellTiter-Glo, pilot screen (AID 824;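 active means viability at or below 27.92% in each of two runs, the all-compound median minus 4 SD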;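 further: 0% = 20 µM Hyamine control and 100% = vehicle cell control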). As to conditions: HCT116 PTEN-deleted viability, 60 h, at 10 µM, stronger effect = lower value.
The nature of experiment [14]: RAM pathway blockade in budding yeast – dse1pr::URA3 reporter, 5-FOA selection, pilot screen (AID 869;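 active means inhibition over a set limit, the all-compound mean plus 3 SD, in both replicate runs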;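 further: 0% = DMSO wells with no growth and 100% = 10 µM 1-NA-PP1 with full growth; RAM network block rescues cells from 5-FOA so hits raise OD615 growth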). The settings on record: S. cerevisiae dse1pr::URA3 5-FOA growth, OD615, 2 d; at 10 µM; stronger effect = higher value; strain carries analog-sensitive mutant Cbk1 kinase.
Experiment [15] is described as follows: RAM signaling pathway blockade in yeast – S. cerevisiae, Pdr1DBD-CYC8 efflux-inhibited sensitized strain, primary screen (AID 1298;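 active means RAM network inhibition above 8.4% in each of two replicates, 3 SD over the compound average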;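 further: 0% = DMSO untreated cells without growth and 100% = 10 µM 1-NA-PP1 full growth; higher means more yeast growth rescued from 5-FOA killing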). As to conditions: S. cerevisiae cbk1-as DSE1-URA3 strain, 5-FOA growth OD615, 2 d; at 50 µM; stronger effect = higher value.
The mark [16] stands for this setting: H69AR cells + 2 uM doxorubicin, measured here: viability with 2 uM doxorubicin, stronger effect = lower value.
Where [17] appears, read: H69AR cells, compound alone cytotoxicity.

Results filed as inconclusive are left out. Active and inactive are the calls of the source.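 How the source made its calls, unless noted: active means viability increase at or above a cutoff of the median across tested compounds plus 3 SD (cut at about 8.5% in these data, passing the limit was not always enough); inconclusive means some gains above the cutoff, reason not given; inactive means the rest.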

Sequence of Receptor tyrosine-protein kinase erbB-2 (Homo sapiens) (P04626 whole entry, looked up): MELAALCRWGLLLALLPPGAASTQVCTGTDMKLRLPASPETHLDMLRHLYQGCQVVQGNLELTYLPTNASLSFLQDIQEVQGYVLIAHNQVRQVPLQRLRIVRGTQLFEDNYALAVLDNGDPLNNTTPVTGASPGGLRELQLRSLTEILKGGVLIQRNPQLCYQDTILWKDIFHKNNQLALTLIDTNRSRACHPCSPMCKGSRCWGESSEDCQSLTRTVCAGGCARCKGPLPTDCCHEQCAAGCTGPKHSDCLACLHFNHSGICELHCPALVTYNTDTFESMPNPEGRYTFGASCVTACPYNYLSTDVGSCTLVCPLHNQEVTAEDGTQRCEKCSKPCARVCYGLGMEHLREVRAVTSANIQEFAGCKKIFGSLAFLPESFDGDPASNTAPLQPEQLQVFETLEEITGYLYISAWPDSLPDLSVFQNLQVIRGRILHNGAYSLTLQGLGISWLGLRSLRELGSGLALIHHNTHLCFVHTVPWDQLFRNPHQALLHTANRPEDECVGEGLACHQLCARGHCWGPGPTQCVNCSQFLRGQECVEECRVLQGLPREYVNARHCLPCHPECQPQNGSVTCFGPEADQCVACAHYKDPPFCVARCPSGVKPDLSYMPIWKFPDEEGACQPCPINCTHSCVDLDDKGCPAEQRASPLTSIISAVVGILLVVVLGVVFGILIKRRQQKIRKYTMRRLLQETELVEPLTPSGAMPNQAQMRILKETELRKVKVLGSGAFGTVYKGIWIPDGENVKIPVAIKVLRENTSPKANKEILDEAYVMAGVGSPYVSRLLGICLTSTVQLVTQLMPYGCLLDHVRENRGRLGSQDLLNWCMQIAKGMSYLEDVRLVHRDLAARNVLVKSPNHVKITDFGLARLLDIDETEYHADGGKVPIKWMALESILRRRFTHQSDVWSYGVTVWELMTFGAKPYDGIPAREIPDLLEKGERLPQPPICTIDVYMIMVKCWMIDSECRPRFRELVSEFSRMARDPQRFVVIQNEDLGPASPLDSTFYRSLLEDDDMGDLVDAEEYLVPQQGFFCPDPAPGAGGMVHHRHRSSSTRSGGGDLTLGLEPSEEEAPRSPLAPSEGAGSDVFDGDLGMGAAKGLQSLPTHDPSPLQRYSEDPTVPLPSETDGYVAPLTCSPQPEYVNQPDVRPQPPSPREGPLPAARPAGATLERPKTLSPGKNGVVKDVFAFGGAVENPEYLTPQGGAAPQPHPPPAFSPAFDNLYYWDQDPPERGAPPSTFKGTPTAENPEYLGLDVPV

In the case of `Cc1ccc(CCP(=O)(O)CN2CCOCC2)cn1`, the viability – broadly, a read-out of living cells in per cent, often relative to untreated cells – was 85% in [1]; 85% (inactive) in [3]; 101% (inactive) in experiment [4]; 104% (inactive) in experiment [5]; 91.4% in experiment [6] (setting [16]); 104% in experiment [6] (setting [17]). For the same molecule, the values for the viability in experiment [12] and in experiment [13] were 89.2% (inactive) and 92.3% (inactive), respectively. Further, the Her2 level in experiment [2] is 87.5% (inactive). The differential viability (reversal) in experiment [6] (H69AR cells + 2 uM doxorubicin) is 12.3% (inactive). For the same molecule, the results for the inhibition in experiment [7], in experiment [8] and in experiment [14] were -7.57% (inactive), 3.61% (inactive) and 0.17% (inactive), respectively. In addition, the growth inhibition was -11.9% (inactive) in [9] and -9.14% (inactive) in [10]. In addition, in [11], the viability increase was 0.51% (inactive). For the same molecule, the RAM network inhibition in [15] was -0.42% (inactive).

For the molecule `COc1ccc(OC)c(NC(=O)c2nnn(Cc3ccc(Br)cc3F)c2N)c1`, the viability was 80% in [1]; 80% (inactive) in experiment [3]; 40.9% (inactive) in [4]; 75.7% (inactive) in [5]; 58.9% in experiment [6] (setting [16]); 75.7% in experiment [6] (setting [17]). In addition, the viability in experiment [12] is 69.5% (inactive); in experiment [13] it was 66.1% (inactive). In [2], the Her2 level is 88% (inactive). The differential viability (reversal) in experiment [6] (H69AR cells + 2 uM doxorubicin) was 16.7% (inactive). For the same molecule, the results for the inhibition in experiment [7], in [8] and in experiment [14] were 1.07% (inactive), -0.49% (inactive) and 1.21% (inactive), respectively. The growth inhibition in experiment [9] was -0.51% (inactive); in experiment [10] it was -7.43% (inactive). The viability increase in experiment [11] was 0.57% (inactive). Moreover, the RAM network inhibition in experiment [15] was 4.25% (inactive).

As for `Cc1cccc(OCC(=O)N2CCN(C(=O)Cc3ccccc3)CC2)c1`, the viability in experiment [1] was 102%; in experiment [3], 102% (inactive); in [4], 107% (inactive); in [5], 97.3% (inactive); in experiment [6] (setting [16]), 97.5%; in experiment [6] (setting [17]), 97.3%. Moreover, the viability in [12] is 85.4% (inactive); in experiment [13], 81.4% (inactive). In addition, the Her2 level in experiment [2] was 94% (inactive). Moreover, in experiment [6] (H69AR cells + 2 uM doxorubicin), the differential viability (reversal) was -0.125% (inactive). The inhibition (commonly the relative decrease from the control value, in per cent) is -7.33% (inactive) in experiment [7], -0.97% (inactive) in [8] and 0.285% (inactive) in experiment [14]. In addition, the figures for the growth inhibition in experiment [9] and in experiment [10] were -11.1% (inactive) and -28.1% (inactive), respectively. The viability increase in experiment [11] is -2.39% (inactive). For the same molecule, in experiment [15], the RAM network inhibition is 0.56% (inactive).

As to `Cc1nc2ccccc2c2oc(C(=O)N3CCN(C(=O)c4ccco4)CC3)cc12`, the viability is 79% in [1]; 79% (inactive) in experiment [3]; 87.4% (inactive) in experiment [4]; 83.1% (inactive) in [5]; 83.4% in experiment [6] (setting [16]); 83.1% in experiment [6] (setting [17]). Besides, the viability in experiment [12] is 101% (inactive); in experiment [13] it was 107% (inactive). The Her2 level in [2] is 95.5% (inactive). Also, in experiment [6] (H69AR cells + 2 uM doxorubicin), the differential viability (reversal) was -0.275% (inactive). Besides, the inhibition was -2.69% (inactive) in experiment [7], 1.67% (inactive) in [8] and 0.195% (inactive) in experiment [14]. For the same molecule, the values for the growth inhibition in experiment [9] and in experiment [10] were -6.06% (inactive) and 2.71% (inactive), respectively. Moreover, the viability increase in experiment [11] is -5.18% (inactive). The RAM network inhibition in experiment [15] was 2.11% (inactive).

For the molecule `COC(=O)CN1C(=O)C(O)(CC(=O)c2ccc(Cl)cc2)c2ccccc21` (configuration not stated), the viability in experiment [1] was 87.5%; in experiment [3] it was 87.5% (inactive); in experiment [4], 94.4% (inactive); in experiment [5] it was 70.5% (inactive); in experiment [6] (setting [16]), 91.8%; in [6] (setting [17]) it was 70.5%. For the same molecule, the values for the viability in [12] and in experiment [13] were 87.3% (inactive) and 91.5% (inactive), respectively. Also, the Her2 level in [2] is 88.5% (inactive). Moreover, the differential viability (reversal) in experiment [6] (H69AR cells + 2 uM doxorubicin) was -21.3% (inactive). Further, the inhibition was -6.8% (inactive) in experiment [7], 5% (inactive) in experiment [8] and 1.81% (inactive) in experiment [14]. Also, the growth inhibition in experiment [9] is -0.49% (inactive); in experiment [10] it was -8.47% (inactive). The viability increase in experiment [11] was -3.44% (inactive). In addition, the RAM network inhibition in [15] is 0.35% (inactive).

Turning to `O=C1c2ccccc2C(Nc2ccc(F)c(Cl)c2)N1Cc1ccco1` (configuration not stated), the viability in [1] was 92%; in experiment [3], 92% (inactive); in [4], 58.4% (inactive); in [5], 74% (inactive); in [6] (setting [16]) it was 75%; in experiment [6] (setting [17]), 74%. Besides, the viability in experiment [12] is 72.8% (inactive); in [13], 77.1% (inactive). In experiment [2], the Her2 level was 99% (inactive). Besides, the differential viability (reversal) in experiment [6] (H69AR cells + 2 uM doxorubicin) is -0.96% (inactive). Also, the inhibition in experiment [7] was -1.6% (inactive); in [8] it was 3.83% (inactive); in experiment [14], 1.6% (inactive). Besides, the growth inhibition in [9] is -5.7% (inactive); in [10], -1.3% (inactive). For the same molecule, the viability increase in experiment [11] was -4.57% (inactive). Further, the RAM network inhibition in experiment [15] is 7.74% (inactive).
